In PubChem BioAssay AID1240 (Sanford-Burnham Center for Chemical Genomics, 2008) one finds displacement data, which are given here for 109 compounds.

SMILES strings stand for the structures. The campaign covered roughly 50,000 compounds. About 800 (1.6%) showed an effect of 50% or more. This excerpt belongs to a sample that is enriched for strong results.

The target in this test is Bcl-2-like protein 10 (Homo sapiens) (UniProt Q9HD36). As to the kind of experiment: Phenotype converters, Bcl-B/TR3 peptide binding displacement, primary biochemical FP (AID 1240).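 Note: 0% = Bcl-B with tracer peptide and DMSO and 100% = tracer peptide lacking Bcl-B.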 Conditions: GST-Bcl-B / FITC-TR3 peptide fluorescence polarization; stronger effect = higher value; compound at 3.75 mg/L.
Sequence of Bcl-2-like protein 10 (Homo sapiens) (Q9HD36 whole entry, looked up): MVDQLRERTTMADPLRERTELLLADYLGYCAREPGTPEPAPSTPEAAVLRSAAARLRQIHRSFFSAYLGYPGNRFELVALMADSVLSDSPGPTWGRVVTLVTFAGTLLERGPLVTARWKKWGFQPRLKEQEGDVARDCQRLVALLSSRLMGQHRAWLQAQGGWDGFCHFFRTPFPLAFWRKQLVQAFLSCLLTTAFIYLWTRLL
`O=C1S/C(=C/c2ccc(-c3ccc(F)cc3)o2)C(=O)N1c1ccccc1`: the displacement is 12.2%. Under `Cc1c(N2C(=O)/C(=C/c3cccs3)SC2=S)c(=O)n(-c2ccccc2)n1C` stands 8.6%; under `Cc1ccc(C(=O)Nc2ccc(C(=O)O)cc2)cc1S(=O)(=O)NC1CCCCC1`, -11.1%; under `O=c1/c(=C/c2cn(Cc3ccc(F)cc3)c3ccccc23)sc2nc3ccccc3n12`, 2.3%. For `O=C(/C=C\Nc1ccc2c(c1)OCO2)c1ccc2c(c1)OCO2` the value was 104%. Under `O=C(/C=C\Nc1ccc([N+](=O)[O-])cc1Br)c1ccc2c(c1)OCO2` stands 3%; under `Nc1nonc1N=Cc1cc(Br)ccc1O`, -12.8%.

Take `Cc1ccc(-c2nnc(N)s2)cc1C`: the displacement stood at 5.1%. On to `CCC1CCc2c(sc(NC(=O)C3CCCC3)c2C(N)=O)C1` (centres undefined), for which the displacement is -1.5%. As to `O=S(=O)(Nc1ccc(O)cc1)c1cc(Cl)ccc1Cl`, the displacement was -0.2%. Under `COc1ccc(N2C(=O)NC(=O)/C(=C/c3ccc(OCCOc4ccc(C)cc4)c(OC)c3)C2=O)cc1` stands 12.8%; under `O=C1NN(c2ccccc2)C(=O)/C1=C/c1ccc(-c2ccccc2Cl)o1`, -13.5%; under `COc1ccc(OC)c2c1C(=O)c1ccccc1C2=O`, 101%. For the compound `CCOC(=O)c1c(NC(=O)c2ccc(Cl)cc2Cl)sc(C)c1C`, the displacement stood at 6.1%. Under `CC(=O)Nc1sc2c(c1C(N)=O)CCC(C)C2` (centres undefined) stands 10.6%; under `CCOC(=O)C1=C(C)N=c2s/c(=C\c3cn(C)c4ccccc34)c(=O)n2C1c1cccs1` (centres undefined), 11.5%; under `Cc1cc(NCCCO)n2c(nc3ccccc32)c1C#N`, 160%. For `O=C(NCc1ccncc1)c1ccc(Cl)cc1` the value was -3.5%; for `CCOC(=O)C1=C(O)/C(=C\c2ccc(OCC)cc2)N=C1C`, 18.1%; for `COc1cccc(/C=N/NC(=O)c2cccc(N3CCCC3=O)c2)c1`, -3.5%. As to `CN1CCN(C(=O)C(=O)Nc2cccc3ccccc23)CC1`, the displacement was -2.6%. Turning to `COc1ccc(NC(=O)CSc2nc3ccc(N4C(=O)c5ccccc5C4=O)cc3s2)cc1`, the displacement was 1.7%. Under `COC(=O)C1C(=O)N(C)C(c2ccccc2)C1C(=O)OC` (centres undefined) stands 8.4%; under `COC(=O)c1ccc(C(=O)OC)c(NC(=O)/C=C/c2ccco2)c1`, 63.5%; under `Cc1csc(-c2cc3ccc(OCc4c(F)c(F)c(F)c(F)c4F)cc3oc2=O)n1`, 6.9%. Under `CCN(CC)CCSc1nc(O)c(C2CCCCC2)c(=O)[nH]1` stands -6.4%; under `COc1cc(/C=C2/C(=O)NC(=O)N(c3cccc(C)c3)C2=O)ccc1OCC(=O)O`, -14.8%.

`CCN(CC)c1ccc(/C=C2/SC(NC(C)=O)=NC2=O)cc1`: the displacement was 61.1%. Under `COc1ccc(NS(=O)(=O)c2cc(C)ccc2C)cc1` stands 2%; under `COc1ccc(CN=Cc2c(O)n(-c3cccc(Cl)c3)c(=O)[nH]c2=O)cc1`, 81.4%; under `Cc1c(Cl)cccc1N1C(=O)c2ccccc2C1=O`, 7.1%. On to `COC(=O)CN1C(=O)/C(=C/c2cc(OC)ccc2OC)SC1=S`, for which the displacement was -14.6%. Under `C=CCN1C(=O)/C(=C\c2cc(C)n(-c3ccc([N+](=O)[O-])cc3)c2C)SC1=S` stands 14.9%; under `O=C(NCC1CCCO1)/C(=C/c1ccc(-c2ccccc2Cl)o1)NC(=O)c1ccccc1` (centres undefined), 19.7%; under `C=CCNC(=O)CN(c1ccc(OC)cc1)S(C)(=O)=O`, 1.7%.

For the compound `CCOC(=O)COc1ccc(/C=c2/sc3nc4cc(C)c(C)cc4n3c2=O)cc1OC`, the displacement came out at -4.4%. For `Cc1ccc([N+](=O)[O-])cc1-c1ccc(/C=C2\C(=O)NC(=O)N(c3ccc(Cl)cc3)C2=O)o1` the value was 6.8%; for `CCOc1ccc(/C=C2/SC(=S)NC2=O)cc1Cl`, 11.7%; for `CCCCN(CCCC)S(=O)(=O)c1ccc(C)cc1`, -6.8%. For `C=CCN1C(=O)/C(=C\C=C\c2ccccc2)SC1=S` the value was 6.3%; for `O=C(O)CCCN1C(=O)C(=O)/C(=C(\O)c2ccc(Cl)cc2)C1c1ccc(F)cc1` (centres undefined), -0.6%; for `Cc1cc(-n2cc(C=O)c(-c3ccccc3)n2)nc2ccccc12`, 75.4%. Under `COc1ccccc1NC(=O)C1=C(C)NC(=O)NC1c1cccc([N+](=O)[O-])c1` (centres undefined) stands -7.1%; under `COc1cc(C(=O)O)c(-n2c(C)ccc2C)cc1OC`, 74.7%. For the compound `O=Cc1ccc(/C=C2/SC(=S)N(Cc3ccccc3)C2=O)cc1`, the displacement was 10.5%. For `Cc1cc(C)c2nc3s/c(=C\c4ccc([N+](=O)[O-])cc4)c(=O)n3c2c1` the value was -6.3%. Under `CCOC(=O)C1=C(C)N=c2s/c(=C\c3cc4c(cc3Cl)OCO4)c(=O)n2C1c1cccs1` (centres undefined) stands -8.9%; under `O=C(O)CCCCCN1C(=O)C(O)=C(C(=O)/C=C/c2ccccc2)C1c1ccccc1Cl` (centres undefined), -7.2%. Regarding `O=S(=O)(c1cccc2ccccc12)n1cnc2ccccc21`, the displacement is 6.3%. For `Cc1ccc(C(C)C)c(OCC(=O)Nc2ccc(NC(=O)c3ccccc3Cl)cc2)c1` the value was -2.1%. For `COc1ccc(Cn2c(O)c(/C=C3\C=CC=N3)c(=O)[nH]c2=O)cc1` the value was 12.5%; for `Cc1cccc(OCCn2cc(C=C3C(=O)NC(=S)NC3=O)c3ccccc32)c1`, 11.2%. Under `O=C(Nc1ccc2oc(-c3cccnc3)nc2c1)c1cccc(OCc2ccccc2)c1` stands 11%; under `COc1cccc(NC(=O)CCCN2C(=O)c3cccc4cccc(c34)C2=O)c1`, 6.9%; under `O=C(Nc1ccc2oc(-c3ccncc3)nc2c1)c1ccncc1`, 28.9%. Regarding `Cc1cc2nc(-c3ccc(C)c(NC(=O)/C=C/c4ccco4)c3)oc2cc1C`, the displacement was found to be -5.3%. Under `COc1ccccc1NC(=O)c1ccc(Br)o1` stands 1%. Under `COc1ccc(C2=CC(c3cccs3)C=C(c3ccc(OC)cc3)O2)cc1` stands 162%; under `CCc1cc(=O)oc2cc(OC(C)=O)ccc12`, 12.3%. For `Cc1ccc(OCC(=O)N2CCCc3ccccc32)c(C)c1` the value was 6%. Turning to `C=CCNC(=O)C1CC(=O)N(c2ccc(C)cc2)C1` (centres undefined), the displacement is -7.4%.

On to `O=C(Nc1ccc(O)c(-c2nc3ccccc3o2)c1)c1cc2ccccc2o1`, for which the displacement was -10.8%. For `CCOc1ccc(/C=C2\SC(=S)N(CCC(=O)N3CCN(C)CC3)C2=O)cc1` the value was 1.2%; for `Cc1occc1C(=O)N/N=C/c1ccc(O)cc1O`, 78.5%. Under `COc1ccc(OC)c(/C=C2\NC(=S)N(c3ccccc3)C2=O)c1` stands 62.3%.

In the case of `CCOc1cccc(-c2cc(C(=O)N3CCCCCC3)c3ccccc3n2)c1`, the displacement is -10.2%. For `O=C1OC(c2ccc(F)cc2)=N/C1=C\c1cccc(Br)c1` the value was 74.2%. Consider `Cc1ccc2nc(-c3ccc(NC(=O)c4ccc5c(c4)OCCO5)cc3)sc2c1`, for which the displacement was 73.2%. For `O=c1oc2cc(OCc3c(F)c(F)c(F)c(F)c3F)ccc2cc1-c1ccc2ccccc2n1` the value was -49.7%; for `N#C/C(=C/c1ccc(-c2cc(Cl)ccc2Cl)o1)C(=O)O`, 2%; for `CS(=O)(=O)N(CC(=O)Nc1ccc(Cl)cc1)c1ccc(Br)cc1`, 3.3%. Under `O=c1/c(=C/c2cccc(Br)c2)sc2nc3ccccc3n12` stands 14.5%; under `Nc1ccc2nc(SCC(=O)Nc3cccc(C(F)(F)F)c3)sc2c1`, -3.3%. On to `Cc1cc(N2C(=O)NC(=O)/C(=C\c3cn(C)c4ccccc34)C2=O)ccc1Br`, for which the displacement amounted to 126%. Under `O=C1c2cccc3c(N4CCCCC4)ccc(c23)C(=O)N1c1ccc(Cl)cn1` stands 25.4%; under `O=C(Cn1cc(/C=C2/C(=O)NC(=S)N(c3ccccc3F)C2=O)c2ccccc21)Nc1ccccc1`, 30.7%. For `COc1ccc(N2C(=O)NC(=O)/C(=C/c3ccc(Sc4ccc(C)cc4)o3)C2=O)cc1` the value was 125%; for `COc1cccc(/C=C2\N=C(c3cccs3)OC2=O)c1OC`, 59.5%; for `COc1ccccc1CC1S/C(=N\N=C\c2cccc([N+](=O)[O-])c2)NC1=O` (centres undefined), 12.9%. For `Cc1nnc(SCC(=O)Nc2ccc3c(c2)oc2ccccc23)s1` the value was -8.5%; for `CC(/C=C1\SC(N2CCN(C3=NC(=O)/C(=C\C(C)=C\c4ccccc4)S3)CC2)=NC1=O)=C\c1ccccc1`, -9%; for `CC(=O)NC1=NC(=O)/C(=C/c2cc(C)n(-c3ccc(C(=O)O)cc3)c2C)S1`, -89.7%. As for `CC(=O)Nc1ccc(NC2=C(Cl)C(=O)c3ccccc3C2=O)cc1`, the displacement is 7.1%.

As for `CN1CCN(C2=C(Cl)C(=O)N(c3ccc(Br)cc3)C2=O)CC1`, the displacement came to 15.9%. For `CCOc1ccc(C(=O)Nc2cccc3nsnc23)cc1Br` the value was 78.2%. For `NC(=O)c1c(NC(=O)Nc2ccc(Cl)cc2)sc2c1CCCC2` the value was 0.8%. For `N#C/C(=N/Nc1cccc(C(F)(F)F)c1)c1nc(-c2ccccc2)cs1` the value was -4.4%; for `O=C(NC(NC(=S)Nc1cccc2ccccc12)C(Cl)(Cl)Cl)c1ccccc1` (centres undefined), 18.6%.

On to `N/C(Cc1cccc2ccccc12)=N\OC(=O)c1ccc(F)cc1`, for which the displacement turned out to be 31.7%. Under `CN(C)CCOC(=O)C12CCC3CC(CC(C3)C1)C2` stands 11.3%; under `CCOc1c(Br)cc(/C=C2N=C(/C=C/c3ccccc3)OC/2=O)cc1OC`, 105%; under `CC1=C(C(=O)Nc2ccc(Br)cc2)C(c2ccccc2Br)NC(=S)N1` (centres undefined), -7%. As for `O=C1NC(=S)NC(=O)C1=Cc1ccc(Oc2ccc([N+](=O)[O-])cn2)cc1`, the displacement came out at 10.5%.

`COC(=O)C1=C(C)N(c2cccc(C)c2)C(=O)/C1=C\c1ccc(C(=O)O)cc1`: the displacement is 6.9%. For `Cc1cc(C)nc(NS(=O)(=O)c2ccc(NC(=S)NC(=O)c3ccc(Br)cc3)cc2)n1` the value was 2.6%; for `CCOC(=O)C1=C(C)N=c2s/c(=C\c3cccc([N+](=O)[O-])c3)c(=O)n2C1c1cccc(OC)c1` (centres undefined), 4.1%.

For the compound `Cc1ccc(CNC(=O)C(C)Oc2ccc(Cl)cc2Cl)cc1` (centres undefined), the displacement was -12.1%. Under `Cc1ccsc1/C=C1\SC(=S)N(c2c(C)n(C)n(-c3ccccc3)c2=O)C1=O` stands 6.6%. Under `O=C(Nc1ccccc1Cl)c1cncc(Br)c1` stands 118%; under `O=C1C2C(c3ccc(Cl)cc3)OC3(C(=O)c4ccccc4C3=O)C2C(=O)N1c1ccc(F)c([N+](=O)[O-])c1` (centres undefined), 5.6%; under `CC(=O)NC1=NC(=O)/C(=C\c2ccc(Br)o2)S1`, 1.4%. For `C#CCn1cc(/C=C2\C(=O)NC(=O)N(c3ccc(C)cc3)C2=O)c2ccccc21` the value was 66.4%; for `Fc1ccc(-c2noc(-c3ccc(Cl)cc3)n2)cc1`, -6.4%. Consider `O=C1OC(c2cccc(Cl)c2)=N/C1=C\c1ccccc1[N+](=O)[O-]`, for which the displacement came out at 7%. As for `Cc1ccc(-n2nc3ccc(NC(=O)c4ccco4)cc3n2)cc1`, the displacement was determined as 49.3%. Under `C=CCSc1nc2ccccc2n1C(=O)C1C(C=C(Cl)Cl)C1(C)C` (centres undefined) stands 7.1%; under `CCOc1cc(C=C2C(=O)NC(=O)NC2=O)ccc1OCc1c(C)no[n+]1[O-]`, 108%. For `O=C(Nc1nc(-c2ccc([N+](=O)[O-])cc2)cs1)c1ccc(Cl)cc1` the value was 8.7%. Under `CCOC(=O)C(C(=O)OCC)=C1Sc2ccccc2N1C` stands 13.4%.
